Source: PubChem BioAssay (NCATS)
Records with an inconclusive call do not appear. A call without a number means that no potency is given here. Active and inactive are the calls of the source. Calls come from the whole dose curve; as a rule, active = well fitted curve in the direction sought with a large enough effect; inconclusive = small, poorly fitted or top-dose-only effect, or another doubt; inactive = no such curve, though single readings can be large; an effect the other way counts as inactive or inconclusive.

test system: Nanoluciferase (engineered Oplophorus gracilirostris luciferase); experiment: Primary Nanoluciferase (NLuc) qHTS assay for identification of artifact compounds. (AID 1845222); details: NLuc-conditioned medium, Nano-Glo luminescence, 5 min; series mostly up to 54.1 µM;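 note: NLuc secreted into diluted conditioned medium of S16 cells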
Procedure, shortened: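 Concentration-response data were obtained by luminescence after 5 min with Nano-Glo substrate at 1:100. The enzyme was diluted S16 NLuc-expressing cell medium, preincubated with compound for 15 min at RT. Curves were fitted with a 4-parameter Hill model.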

Structure (SMILES)	Potency	activity, negative = inhibition
O=C(OCC1=C[C@@H](O)[C@@H]2C=CO[C@@H](O[C@@H]3O[C@H](CO)[C@@H](O)[C@H](O)[C@H]3O)[C@H]12)c1ccc(O)cc1	inactive	–
CC1=C2C[C@@]3(C)C(CCC[C@@H]3C)C(O)C2(O)OC1=O (some centres undefined)	inactive	–
CO[C@@H]1[C@]2(O)C(=O)N3/C=C\C(C)(C)c4[nH]c5ccccc5c4/C=C\3C(=O)N2[C@]23[C@H](CO)C(C)(C)N2c2ccccc2[C@]13O	inactive	–
CC(CCO)CCC1C2(C)CCCC(C)(C)C2CC[C@@]1(C)O (some centres undefined)	inactive	–
C[C@@H]1O[C@@H](OC2C(O[C@H]3[C@H](O[C@H]4CC[C@@]5(C)C(CC[C@]6(C)C5CC=C5C7CC(C)(C)CC(O)[C@]7(C)CC[C@]56C)C4(C)C)O[C@H](C(=O)O)[C@@H](O)[C@@H]3O)OC(CO)C(O)C2O)[C@H](O)[C@H](O)[C@H]1O (some centres undefined)	–	0% [at 11.6 µM] (inactive)
C[C@H]1/C=C/C=C/C=C/C=C/C=C/[C@@H](O)[C@H](C(=O)O)[C@H](O)C[C@H](O)CCC[C@H](O)C[C@H](O)C[C@H](O)[C@@H](C)C(=O)O[C@@H]1C	inactive	–
CC(=O)/C=C/[C@H]1[C@](C)(O)[C@@H](O)[C@H](O)C2C(C)(C)CCC[C@@]21C (some centres undefined)	inactive	–
CC(=O)O[C@@H]1C[C@@H](C)[C@](O)(CCC2=CC(=O)OC2)[C@@]2(C)CCCC(C)(C)C12 (some centres undefined)	inactive	–
CC(=O)OCC1OC(O[C@H]2CC[C@]34C[C@]35CC(O)[C@]3(C)[C@@H]([C@H](C)CC/C=C(\C)C(=O)O)C(O)C[C@@]3(C)C5CC[C@H]4C2(C)C)C(O)C(O)C1OC1OCC(O)C(O)C1O (some centres undefined)	–	-3.42% [at 11.6 µM] (inactive)
O=C(O)c1ccnc2cc(-c3nc4ccccc4n3CCN3CCCCC3)sc12	inactive	–
Cc1nnc(-c2sc(NC(=O)[C@H](C(C)C)n3c(=O)[nH]c4ccccc4c3=O)nc2C)o1	inactive	–
O=C(OC(C(F)(F)F)C(F)(F)F)N1CCN(Cc2cccc(Oc3ccccc3)c2)CC1	inactive	–
O=C(OC[C@H]1O[C@H](O[C@]2(CO)O[C@H](CO)[C@@H](O)[C@@H]2O)[C@H](O)[C@@H](O)[C@@H]1O)c1ccc(O)cc1	inactive	–
COc1cc(Cc2cnc(N)nc2N)c(C(C)C)cc1OC	inactive	–
CC(C)CC[C@@H](O)[C@](C)(O)[C@H]1CC[C@@]2(O)C3=CC(=O)[C@@H]4C[C@@H](O)[C@@H](O)C[C@]4(C)[C@H]3CC[C@]12C	inactive	–
C=C1CCC(OC(C)=O)C2(C)CC3OC(=O)C(C)=C3CC12 (centres undefined)	inactive	–
Cc1ccc2nc(NC(=O)CSc3nc4c(c(=O)n3-c3ccc(F)cc3)SCC4)sc2c1	inactive	–
Cc1nc2cc(-c3cc(F)cc(C#N)c3)ccc2s1	inactive	–
CC12CC(c3ccoc3)OC(=O)C1CCC1(C)C2CCC(O)C1(C)O (centres undefined)	inactive	–
C[C@@H]1O[C@@H](O[C@H]2[C@H](O[C@H]3[C@H](O[C@H]4CC[C@@]5(C)C(CC[C@]6(C)C5CC=C5[C@@H]7CC(C)(C)C[C@@H](O)[C@]7(C)CC[C@]56C)[C@@]4(C)CO)O[C@H](C(=O)O)[C@@H](O)[C@@H]3O)O[C@H](CO)[C@H](O)[C@@H]2O)[C@H](O)[C@H](O)[C@H]1O (some centres undefined)	–	4.57% [at 11.6 µM] (inactive)
COc1cc2c(c(OC)c1O)C(c1ccc(O)cc1)C1C(=O)OC3C(COC(=O)C1=C2)OC(CO)(OC1OC(COC(=O)/C=C/c2ccc(OC4OC(C)C(O)C(O)C4O)cc2)C(O)C(O)C1O)C3O (centres undefined)	–	-14.9% [at 11.6 µM] (inactive)

test system: not listed separately; experiment: Primary redox qHTS assay for identification of artifact compounds. (AID 1845223); details: Amplex Red/HRP redox cycling with DTT, fluorescence; series mostly up to 53.8 µM
Procedure, shortened: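 Amplex Red (25 uM) and HRP (250 mU/mL) in HBSS, with compounds for 15 min, then 250 uM DTT for 30 min, room temperature, dark. Fluorescence 525/598 nm read; normalized to DMSO and 10 uM DA3003; Hill fit.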

Structure (SMILES)	Potency	redox activity (% of DA3003)
O=C(O)/C=C/c1ccc(O[C@@H]2O[C@H](CO)[C@@H](O)[C@H](O)[C@H]2O)cc1	inactive	–
O=C(OCC1=C[C@@H](O)[C@@H]2C=CO[C@@H](O[C@@H]3O[C@H](CO)[C@@H](O)[C@H](O)[C@H]3O)[C@H]12)c1ccc(O)cc1	inactive	–
Cc1cc(-c2nncc3c(C(C)(C)C)c(OCc4ncnn4C)nn23)no1	inactive	–
CC1=C2C[C@@]3(C)C(CCC[C@@H]3C)C(O)C2(O)OC1=O (some centres undefined)	inactive	–
CO[C@@H]1[C@]2(O)C(=O)N3/C=C\C(C)(C)c4[nH]c5ccccc5c4/C=C\3C(=O)N2[C@]23[C@H](CO)C(C)(C)N2c2ccccc2[C@]13O	inactive	–
CSC(=O)OCC1=C[C@@H]2OC(=O)C3=CO[C@@H](O[C@@H]4O[C@H](CO)[C@@H](O)[C@H](O)[C@H]4O)[C@H]1[C@@H]32	inactive	–
C[C@@]1(O)[C@H](O)[C@@H](CO)O[C@H]1n1cnc2c(=O)[nH]c(N)nc21	inactive	–
CC(=O)OC1C(O)/C(C)=C\C2C(OC(=O)c3ccccc3)C(C)CC2(OC(C)=O)C(OC(C)=O)C(C)/C=C/C(C)(C)C1OC(C)=O (centres undefined)	inactive	–
C=C1[C@@H]2CC[C@@]3(C)[C@H](c4ccoc4)OC(=O)C[C@]13O[C@H]1CC(=O)C(C)(C)[C@H](C(O)C(=O)OC)[C@]12C (some centres undefined)	inactive	–
CC(CCO)CCC1C2(C)CCCC(C)(C)C2CC[C@@]1(C)O (some centres undefined)	inactive	–
O=C(/C=C/c1ccc(O)cc1)OCC1OC(O)C(OC2OC(CO)C(O)C(O)C2O)C(O)C1O (centres undefined)	inactive	–
C[C@@H]1O[C@@H](OC2C(O[C@H]3[C@H](O[C@H]4CC[C@@]5(C)C(CC[C@]6(C)C5CC=C5C7CC(C)(C)CC(O)[C@]7(C)CC[C@]56C)C4(C)C)O[C@H](C(=O)O)[C@@H](O)[C@@H]3O)OC(CO)C(O)C2O)[C@H](O)[C@H](O)[C@H]1O (some centres undefined)	–	6.57% [at 11.5 µM] (inactive)
C[C@H]1/C=C/C=C/C=C/C=C/C=C/[C@@H](O)[C@H](C(=O)O)[C@H](O)C[C@H](O)CCC[C@H](O)C[C@H](O)C[C@H](O)[C@@H](C)C(=O)O[C@@H]1C	inactive	–
CC(=O)/C=C/[C@H]1[C@](C)(O)[C@@H](O)[C@H](O)C2C(C)(C)CCC[C@@]21C (some centres undefined)	inactive	–
CC(=O)O[C@@H]1C[C@@H](C)[C@](O)(CCC2=CC(=O)OC2)[C@@]2(C)CCCC(C)(C)C12 (some centres undefined)	inactive	–
CC(=O)OCC1OC(O[C@H]2CC[C@]34C[C@]35CC(O)[C@]3(C)[C@@H]([C@H](C)CC/C=C(\C)C(=O)O)C(O)C[C@@]3(C)C5CC[C@H]4C2(C)C)C(O)C(O)C1OC1OCC(O)C(O)C1O (some centres undefined)	–	-5.4% [at 11.5 µM] (inactive)
Cc1c(F)cc(C(=O)NC2CC2)cc1-c1ccc(C(=O)NCC(C)(C)C)cn1	inactive	–
O=C(O)c1ccnc2cc(-c3nc4ccccc4n3CCN3CCCCC3)sc12	inactive	–
Cc1nnc(-c2sc(NC(=O)[C@H](C(C)C)n3c(=O)[nH]c4ccccc4c3=O)nc2C)o1	inactive	–

Structure (SMILES)	Potency	redox activity (% of DA3003)
O=C(OC(C(F)(F)F)C(F)(F)F)N1CCN(Cc2cccc(Oc3ccccc3)c2)CC1	inactive	–
O=C(OC[C@H]1O[C@H](O[C@]2(CO)O[C@H](CO)[C@@H](O)[C@@H]2O)[C@H](O)[C@@H](O)[C@@H]1O)c1ccc(O)cc1	inactive	–
Cc1cc(CO)c(O)c(C(=O)CC2CC(=O)NC(=O)C2)c1	inactive	–
COc1cc(Cc2cnc(N)nc2N)c(C(C)C)cc1OC	inactive	–
CC(C)CC[C@@H](O)[C@](C)(O)[C@H]1CC[C@@]2(O)C3=CC(=O)[C@@H]4C[C@@H](O)[C@@H](O)C[C@]4(C)[C@H]3CC[C@]12C	inactive	–
C=C1CCC(OC(C)=O)C2(C)CC3OC(=O)C(C)=C3CC12 (centres undefined)	inactive	–
Cc1ccc2nc(NC(=O)CSc3nc4c(c(=O)n3-c3ccc(F)cc3)SCC4)sc2c1	inactive	–
CC(=O)c1[nH]cc(CCC(=O)O)c1CC(=O)O	inactive	–
FC(F)(F)c1nnc2c(Sc3ccccc3)nc3ccc(Cl)cc3n12	inactive	–
O=C(/C=C/c1ccc(O)c(O)c1)O[C@H]1[C@@H]2C=CO[C@@H](O[C@@H]3O[C@H](CO)[C@@H](O)[C@H](O)[C@H]3O)[C@@H]2[C@@]2(CO)O[C@@H]12	inactive	–
C=C1CCC2[C@](C)(CCC[C@]2(C)C(=O)O)[C@H]1CC/C(C)=C/C(=O)OC (some centres undefined)	inactive	–
Cc1nc2cc(-c3cc(F)cc(C#N)c3)ccc2s1	inactive	–
COC(=O)C[C@H]1C(C)(C)[C@H](OC(=O)C(C)C)C2CC3=C4CC(=O)O[C@@H](c5ccoc5)[C@]4(C)CCC3[C@@]1(C)C2=O (some centres undefined)	inactive	–
O=C(/C=C/c1ccccc1)OC[C@H]1O[C@@H](OC(=O)c2cc(O)c(O)c(O)c2)[C@H](O)[C@@H](O)[C@@H]1O	inactive	–
CC12CC(c3ccoc3)OC(=O)C1CCC1(C)C2CCC(O)C1(C)O (centres undefined)	inactive	–
C[C@@H]1O[C@@H](O[C@H]2[C@H](O[C@H]3[C@H](O[C@H]4CC[C@@]5(C)C(CC[C@]6(C)C5CC=C5[C@@H]7CC(C)(C)C[C@@H](O)[C@]7(C)CC[C@]56C)[C@@]4(C)CO)O[C@H](C(=O)O)[C@@H](O)[C@@H]3O)O[C@H](CO)[C@H](O)[C@@H]2O)[C@H](O)[C@H](O)[C@H]1O (some centres undefined)	–	10.7% [at 11.5 µM] (inactive)
COc1ccccc1Oc1c(NS(=O)(=O)c2ccc(C)cn2)nc(-c2ccncc2)nc1OC	inactive	–
C/C(=C\CO)CC/C=C(\C)C(=O)O[C@@H]1O[C@H](CO)[C@@H](O)[C@H](O)[C@H]1O	inactive	–
COc1cc2c(c(OC)c1O)C(c1ccc(O)cc1)C1C(=O)OC3C(COC(=O)C1=C2)OC(CO)(OC1OC(COC(=O)/C=C/c2ccc(OC4OC(C)C(O)C(O)C4O)cc2)C(O)C(O)C1O)C3O (centres undefined)	–	0.553% [at 11.5 µM] (inactive)
